Assay outcomes: PubChem BioAssay, Broad Institute
EZH2 inh = blocks human EZH2/PRC2 H3K27 methylation. DELFIA TRF, 1 h. AID 651548. 0.35% of 57,000 active. inhibition, % at 12.5 µM. Q15910;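 active = mean inhibition of replicates at least 50% and every single replicate also reaching 50%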;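 note: dimethyl H3K27 on biotinylated H3 21-44 peptide detected by antibody; plate controls were median neutral control wells for no effect and median positive control wells for full effect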
Starred values were filed as active, the others as inactive. This excerpt belongs to a sample that is enriched for hits.

How did CC(C)(C)ONC(=O)CN=[N+]=[N-] do in these assays?
EZH2 inh: 13

What do the screens show for `CCCCC/C=C/C/C=C/C/C=C/C/C=C/CCCC(=O)Nc1ccc(O)cc1`?
EZH2 inh: 69*

How did CCC(=O)Nc1ccc(Cl)c(Cl)c1 do in these assays?
EZH2 inh: 2

What do the screens show for `CCCCC/C=C\C/C=C\C/C=C\C/C=C\CCCC(=O)NCc1ccc(O)c(OC)c1`?
EZH2 inh: 43

Results for [N-]=[N+]=Nc1cccc(C(=O)O)c1 ?
EZH2 inh: -6
